High-throughput results as filed in PubChem BioAssay.
A selection: hits, their analogues and other compounds. The true share with any hit is near 28%.
hDAT+cocaine = changed hDAT dopamine uptake under cocaine IC80, either direction, primary screen, cocaine antagonist project, cell-based, LLC-PK1 hDAT, [14C]-dopamine uptake, MLSMR | Sodium-dependent dopamine transporter (Homo sapiens), Q01959 | actives 1.3% (n = 110,000) | AID 449768, 2010 | LLC-PK1 hDAT cells, [14C]-dopamine uptake with cocaine IC80; actives deviate in either direction | B-score at 10 µM;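 active = Z score or B-score, a plate-position-corrected score, falls beyond the plate's 99.7% confidence bounds, in either direction; inactive = both scores lie inside the 99.7% bounds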;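 also: scored against the spread of the other compound wells on the same plate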
CYP2C19 inh = blockers of cytochrome P450 2C19 activity – biochemical, luminescence, ADME assay, primary screen. P33261. CYP2C19 Supersomes, luciferin-H EGE luminescence, 30 min. inhibition, % at 5 µM. actives 21% (n = 96,000). AID 778, 2007;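 active = CYP2C19 inhibition above a set limit at 5 µM in the primary screen, cut at about 50% in these data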;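 also: plate controls were negative control wells for no effect and 2.5 mM tranylcypromine positive control for full effect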
CYP2C9 inh = blockers of cytochrome P450 2C9 activity – biochemical, luminescence, ADME assay, primary screen. P11712. inhibition, % at 5 µM. actives 20% (n = 96,000). AID 777, 2007. CYP2C9 Supersomes, luciferin-H conversion;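 active = blocking of liver enzyme CYP2C9 beyond about 50% at 5 µM, limit read from the data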
Target sequence (P11712 whole entry, looked up): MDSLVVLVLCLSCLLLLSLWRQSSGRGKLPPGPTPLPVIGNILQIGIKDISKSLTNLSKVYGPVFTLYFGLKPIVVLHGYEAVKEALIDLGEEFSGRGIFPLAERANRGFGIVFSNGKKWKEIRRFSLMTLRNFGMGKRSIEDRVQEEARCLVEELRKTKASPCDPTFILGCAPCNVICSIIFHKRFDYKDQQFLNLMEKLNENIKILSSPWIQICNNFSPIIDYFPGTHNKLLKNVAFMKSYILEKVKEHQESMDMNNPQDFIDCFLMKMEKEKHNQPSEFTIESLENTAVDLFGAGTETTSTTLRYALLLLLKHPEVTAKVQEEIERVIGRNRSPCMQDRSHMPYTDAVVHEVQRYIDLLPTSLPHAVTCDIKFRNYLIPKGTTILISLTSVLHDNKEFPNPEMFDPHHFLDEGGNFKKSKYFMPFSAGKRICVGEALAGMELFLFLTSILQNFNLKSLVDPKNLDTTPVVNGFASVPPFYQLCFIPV
CYP2C19 activ = human CYP2C19 activators, primary screen, biochemical, luminescence | Cytochrome P450 2C19 (Homo sapiens), P33261 | recombinant CYP2C19, luciferin-H EGE luminescence; active compounds read high; 0 = fully inhibited enzyme, 1 = untreated enzyme | activation factor at 5 µM | 96,000 tested, under 10 active | AID 1025, 2008;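 active = activation factor of at least 2 at 5 µM in the primary screen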;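 also: 0 = wells with 2.5 mM tranylcypromine and 1 = vehicle-only wells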
D1 mod = D1 CRE-luciferase signal change, two-sided – cell-based, HEK293 D1, dopamine EC30, D1 allosteric modulator project, primary screen; actives 5.9% (n = 58,000); B-score at 10 µM; dopamine EC30 potentiation; actives deviate in either direction;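 active = luminescence count or its row- and column-corrected plate score outside the 99.7% band of the plate's sample wells, on either side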
CYP2C9 act = human CYP2C9 activators, primary screen, biochemical, luminescence; activation factor at 5 µM; Cytochrome P450 2C9 (Homo sapiens), P11712; actives 1.4% (n = 96,000); recombinant CYP2C9, luciferin-H conversion; active compounds read high; factor 1 = untreated enzyme, 0 = blocked; AID 1024, 2008;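 active = activation factor of 2 or more for CYP2C9 at a 5 µM dose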;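 also: 0 = sulfaphenazole-blocked wells and 1 = vehicle-only wells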
Starred values were filed as active, the others as inactive; · = no result shown.

SMILES	hDAT+cocaine	CYP2C19 inh	CYP2C9 inh	CYP2C19 activ	D1 mod	CYP2C9 act
NC(=O)CC(NC(=O)Cc1cccc2ccccc12)c1ccc(NC2CCCCC2)c([N+](=O)[O-])c1 (configuration not stated)	0.74	·	·	·	·	·
CCCCNC(=O)C1CC(c2ccccc2[N+](=O)[O-])=NO1 (configuration not stated)	0.048	35	-86	0.7	·	1.9
COc1ccc(C2C(Oc3ccccc3C)C(=O)N2Cc2ccc(F)cc2)cc1OC (configuration not stated)	-0.32	90*	76*	0.1	·	0.2
Cc1n[nH]c(C)c1C(=O)CC1(O)C(=O)N(CCc2ccccc2)c2ccc(Br)cc21 (configuration not stated)	1.2	56*	66*	0.4	·	0.3
O=C(NC12CC3CC(CC(C3)C1)C2)c1ccc(S(=O)(=O)N2CCOCC2)cc1	2.5*	-6	0	1.1	0.24	1
CCOC(=O)N1CCN(S(=O)(=O)c2cccc3nsnc23)CC1	0.81	76*	19	0.2	-0.11	0.8
O=C(O[C@@H]1OC2COC(=O)c3cc(O)c(O)c(O)c3-c3c(cc(O)c(O)c3O)C(=O)O[C@@H]([C@H]1O)[C@@H]2O)c1cc(O)c(O)c(O)c1	-0.48	·	·	·	·	·
O=C(Oc1cccc(N2C(=O)CCC2=O)c1)c1ccccc1	-0.51	·	·	·	·	·
CC(=O)COc1ncn(-c2ccccc2)n1	0.66	-8	4	1.1	·	1
Cn1c(N2CCC(C(N)=O)CC2)nc2c1c(=O)n(Cc1ccc(Cl)cc1)c(=O)n2C	1.6	8	-4	0.9	-0.92	1
CCCCCOC(=O)CSc1n[nH]c(=O)[nH]c1=O	0.24	15	1	0.8	·	1
CC(=O)c1c(C)n(-c2ccccc2)c2ccc(O)cc12	-0.81	82*	49	0.2	-1.3	0.5
C=CCNCCCCOc1c(Cl)cc(C)cc1Br	1	57*	-10	0.4	·	1.1
Cc1ccc(NC(=O)c2cc(C)on2)cc1	1.4	-18	5	1.2	-2.5	1
O=C(COC(=O)C12CC3CC(CC(O)(C3)C1)C2)N1CCN(S(=O)(=O)c2ccc(Cl)cc2)CC1	0.0073	·	·	·	-0.53	·
COc1ccc2cnn(CCOc3ccccc3)c(=O)c2c1OC	-0.55	25	-5	0.8	-0.44	1
Nc1nc(N)nc(-c2ccccc2)n1	-0.54	16	2	0.8	0.98	1
CCc1ccc(NC(=O)c2noc3c2CCc2ccccc2-3)cc1	-0.22	4	-112	1	·	2.1*
CCn1c(SCC(=O)c2ccccc2)nnc1-c1ccoc1C	0.55	97*	54*	0	-0.95	0.5
COc1cccc(CNC(=O)C2CCC(CNS(=O)(=O)c3cccc4nsnc34)CC2)c1 (configuration not stated)	0.0037	16	28	0.8	·	0.7
CCn1c(SCC(=O)N2CCCc3ccccc32)nnc1-c1cccs1	1.2	20	-24	0.8	-0.63	1.2
CCCC(=O)Nc1cc(C)c(NC(=O)c2ccccn2)cn1	0.72	54*	-3	0.5	-0.74	1
O=C(c1ccccc1S(=O)(=O)NCC(O)COc1ccc([N+](=O)[O-])cc1)N1CCCCC1 (configuration not stated)	1.5	11	10	0.9	·	0.9
